In PubChem BioAssay AID1863 (Southern Research Specialized Biocontainment Screening …, 2009):
Where “and” joins values, the source holds several entries; their conditions need not be identical. Identical values can stand only once. In all, about 300,000 compounds went through this assay and about 480 (0.16%) were called active.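 Rule for the calls: active = inhibition over 29.93%, a cutoff 3 SD above the screen mean, later confirmed by dose response; inconclusive = inhibition over 29.93% but no dose response follow-up; inactive = inhibition at most 29.93% or unconfirmed.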 Not all results are given here. Results with a measured potency or affinity are listed apart.

Test: PhoP-dependent GFP reporter repression – Salmonella Typhimurium, primary screen (AID 1863);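 note: 0% = low Mg2+ inducing control and 100% = high Mg2+ repressing control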
Details: S. Typhimurium PhoP-regulated promoter GFP reporter, 4 h; at 50 µM; active compounds read high

inhibition, inactive:
CCCNC(=O)Nc1ccc(F)c(Cl)c1 -2.59%, COc1ccc(CNc2nc(NCc3ccc(OC)cc3)n(S(C)(=O)=O)n2)cc1 -5.9%, Cc1c(NC(=O)/C(C#N)=C/c2ccccc2)c(=O)n(-c2ccccc2)n1C 0.82%, CCc1ccc2nc(N)sc2c1 1.27%, O=C(N/N=C/c1ccc([N+](=O)[O-])s1)c1ccccc1 -2.83%, O=C(N/N=C/c1ccc(Cl)s1)C(O)c1ccccc1 (centres undefined) -4.15%, Cc1cc(C(=O)N/N=C/c2ccc(C)s2)n[nH]1 11.3%, Cc1[nH]cnc1C(=O)N/N=C/c1ccc([N+](=O)[O-])s1 4.75%, O=C(CSc1nnc(-c2ccccn2)o1)Nc1ccccc1 -5.62%, CCc1ccccc1NC(=O)c1cc(-c2cccs2)on1 -12.5%, COC(=O)c1cc(N=C(N)N=C(N)N)cc(C(=O)OC)c1 -9.38%, O=c1c2ccccc2nc2c3ccccc3c(Cl)nn12 4.87%, Cc1ccc(OCCC(=O)OCC(=O)Nc2cc(C)cc(C)c2)cc1 -5.06%, Cc1cc(NC(=O)COC(=O)C2=COCCO2)c([N+](=O)[O-])cc1C -7.57%, COCc1ccc(O)c2ncccc12 -1.56%, Oc1cc2c(cc1CN1CCc3ccccc3C1)OCO2 -4.04%, Oc1ccc(CNc2ccccc2)c2cccnc12 5.74%, Oc1ccc(CN2CCC(Cc3ccccc3)CC2)c2cccnc12 10.7%, COCc1cc(CN2CCN(C)CC2)c(O)c2ncccc12 6.95%, COc1ccccc1N1CCN(Cc2ccc(O)c3ncccc23)CC1 18.9%, Cc1ccccc1NCc1ccc(O)c2ncccc12 -2.12%, Oc1ccc(CN2CCN(c3ccccc3)CC2)c2cccnc12 -1.49%, CC(=O)Nc1ccc(S(=O)(=O)NC(C)C(=O)NC(C)c2ccccc2)cc1 (centres undefined) -5.32%, Cc1ccccc1OCC(=O)NC(=S)Nc1ccccc1N1CCN(S(C)(=O)=O)CC1 -1.77%, CC1=C(C(=O)OC(C)C)C(c2ccsc2)NC(=O)N1C (centres undefined) -5.45%, Cc1ccc(S(=O)(=O)NCCC(=O)NCC(=O)Nc2c(C)cccc2C)cc1C -4.98%, Cc1nc2ccccc2n1CCCOc1ccccc1 5.12%, OC(COc1ccc(Cl)cc1)CN1CCC(Cc2ccccc2)CC1 (centres undefined) -10.4%, CC1(C)CCC(=O)C=C1Nc1ccc(F)c(Cl)c1 -5.11%, CCC(CC)C1=NN2C(=N)/C(=C/c3ccc(OC(=O)c4ccco4)cc3)C(=O)N=C2S1 -9.8%, C=CCN(c1ccccc1)S(=O)(=O)c1cccc(C(=O)N2CC(C)CC(C)C2)c1 (centres undefined) -1.91%, CCCOc1ccc(C(C)(O)CN2CCOCC2)cc1 (centres undefined) 6.65%, Oc1ccc(CN2CCCCC2)c2cccnc12 8.92%, CCOC(=O)C1CCN(Cc2ccc(O)c3ncccc23)CC1 6.23%, CN(Cc1ccccc1)S(=O)(=O)c1ccccc1[N+](=O)[O-] 6.63%, CCn1cc(C(=O)O)c(=O)c2cnc(N3CCN(C(=S)Nc4ccccc4Cl)CC3)nc21 14.7%, CCn1cc(C(=O)NC(C)C)c(=O)c2cc(F)c(N3CCN(C(=O)c4ccco4)CC3)cc21 3.82%, COc1ccccc1NC(=S)N1CCN(c2ccccc2F)CC1 -4.74%, COc1ccc(CCNC(=O)C(C(=O)c2ccc(F)cc2)n2ccccc2=O)cc1OC (centres undefined) 7.45%, Cc1cc(C)n(CCNS(=O)(=O)c2ccc(C)c(C)c2)n1 5.17%, CC(C)(C)NC(=O)NC(=O)CSc1ncn[nH]1 4.4%, O=C(NNC(=O)c1ccccc1O)c1ccco1 4.25%, O=C(NC(=S)NNC(=O)c1cc2ccccc2cc1O)c1ccco1 -4.81%, O=C1CC(c2cc([N+](=O)[O-])ccc2Cl)c2c(ccc3ccccc23)N1 (centres undefined) -8.09%, COc1cccc(/C=C/C(=O)OCC(=O)Nc2ccccc2Sc2ccccc2)c1 14.5%, COC(=O)C1=CO[C@@H](OC2OC(CO)C(O)C(O)C2O)[C@@H]2[C@@H](C)[C@@H](O)C[C@H]12 (some centres undefined) -2.72%, Cc1ccc(C)c(/C(O)=C2/C(=O)C(=O)N(CCN3CCOCC3)C2c2ccc(C)o2)c1 (centres undefined) 3.28%, Cc1ccc(S(=O)(=O)Oc2ccc(/C=N/NC(=O)c3nn(C)cc3Cl)cc2)cc1 1.65%, Cc1ccccc1NC(=O)Cn1nc(-c2ccc(Cl)s2)ccc1=O -3.56%, O=C(c1cnc2n(c1=O)CCS2)N1CCN(C(c2ccccc2)c2ccc(Cl)cc2)CC1 (centres undefined) 3.09%, O=C1CN(/N=C/c2ccc([N+](=O)[O-])o2)C(=O)N1 -5.89%, O=C(O)/C=C/c1ccc([N+](=O)[O-])o1 23.2%, COc1ccc2nc(Nc3ccc4c(c3)OCO4)sc2c1 14%, CC(C)CN(C(=O)COC(=O)CCCc1nc2ccccc2s1)c1c(N)n(Cc2ccccc2)c(=O)[nH]c1=O -9.27%, O=C(NCCCc1ccccc1)c1ccc(-n2cncn2)c([N+](=O)[O-])c1 2.7%, O=c1[nH]cc(-c2ccccc2)c(=O)[nH]1 -0.675%, O=c1[nH]cc(O)c(=O)[nH]1 6.24%, O=[N+]([O-])c1ccccc1/C=N/n1c(C2CCCCC2)n[nH]c1=S 8.51%, c1ccc(-n2c3ccccc3c3ccccc32)cc1 -2.33%, Cn1c(-c2ccccc2)c(CCO)c2ccccc21 -0.97%, O=C(CN(Cc1ccc(Br)cc1)S(=O)(=O)c1ccccc1)NCC1CCCO1 (centres undefined) -5.51%, Cc1ccc(N2CC(C(=O)Nc3ccccc3C(=O)NC3CCCCC3)CC2=O)cc1 (centres undefined) 3.33%, CC(NC(=O)CCNC(=O)c1ccccc1Cl)C1CC2CCC1C2 (centres undefined) 10.5%, Cc1cccc(Nc2cc(=O)[nH]c(=O)[nH]2)c1C 11.8%, Nc1ccn([C@@H]2O[C@H](CO)[C@@H](O)C2O)c(=O)n1 (some centres undefined) -5.08% and -1.41%, Nc1ncnc2c1ncn2[C@@H]1O[C@H](CO)[C@@H](O)[C@H]1O 3.62%, Nc1cnn(C2OC(CO)C(O)C2O)c(=O)n1 (centres undefined) -3.56%, NC(=O)c1ncn([C@@H]2O[C@H](CO)[C@@H](O)[C@H]2O)c1O 2.19%, Nc1ccn([C@@H]2O[C@H](CO)[C@@H](O)[C@@H]2O)c(=O)n1 -7.73% and -0.16%, Nc1nc(Cl)nc2c1ncn2[C@@H]1O[C@H](CO)[C@@H](O)[C@H]1O -6.56% and 6.76%, Cc1cc(C)c(NC(=O)CNC(=O)CN2C(=O)NC3(CCCc4ccccc43)C2=O)c(C)c1 (centres undefined) 0.74%, Cc1cccc(Nc2nccc(N(C)C)c2C#N)c1 -5.86%, COc1ccc(-c2noc(CCC(=O)NCCN3CCN(c4ccccc4F)CC3)n2)cc1 -6.34%, O=C(Nc1cccc2ccccc12)N1CC=C(c2ccccc2)CC1 8.64%, CC(CN1CCCCC1)C(=O)NN (centres undefined) 2.4%, O=C(CNC(=O)c1ccccc1F)N/N=C/c1cn[nH]c1-c1ccccc1 -11.6%, Cc1cc(OCC(=O)OCC(=O)N(C)c2c(N)n(Cc3ccccc3)c(=O)[nH]c2=O)ccc1Cl -6.01%, O=C(NCC1CCCO1)c1cccnc1Nc1ccccc1F (centres undefined) 8.77%, CC1=C(C(=O)Nc2cccc([N+](=O)[O-])c2)C2(CCC(C)CC2)OC1=O (centres undefined) -3.06%, O=C(Cc1ccc(-n2c(=O)[nH]c3ccsc3c2=O)cc1)NCc1cccnc1 0.29%, CNC(=S)Nc1cc(C(F)(F)F)ccc1Cl 4.05%, COc1cc(/C=C/C(=O)O)ccc1O -9.92%, COc1cc(/C=C/C(=O)CC(=O)/C=C/c2ccc(O)c(OC)c2)ccc1O 8.28%, O=C(Cn1c(=O)oc2cc(S(=O)(=O)N3CCCC3)ccc21)Nc1ccccc1Br -3.67%, CCNc1nc(NC(C)C)nc(OCC)n1 -7.28%, CCO[C@@H]1OC(C(=O)N2CCN(Cc3ccc4c(c3)OCO4)CC2)=C[C@H](C2CCCCC2)[C@H]1CCCO 2.5%, CCCCCCCNC(=O)C1(CC2CC(c3cccc(Br)c3)=NO2)CCN(C(=O)C2CCCC2)CC1 (centres undefined) 12.9%, CCCCCCCNC(=O)C1(CC2CC(c3ccc(Cl)cc3)=NO2)CCN(C(=O)C2(C)CC2)CC1 (centres undefined) -5.4%, CCCCCCCNC(=O)C1(CC2CC(c3cccc(Br)c3)=NO2)CCN(C(=O)OC(C)(C)C)CC1 (centres undefined) -0.33%, CCCCCCCNC(=O)C1(CC2CC(c3ccccc3)=NO2)CCNCC1 (centres undefined) 0.18%, Cc1ccccc1C(=O)Nc1ccccc1NC(=O)c1ccccc1Br -5.42%, CCc1nc(C)cn1S(=O)(=O)c1cc(Br)ccc1OC 1.41%, COC(CNC(=O)C(=O)NCC1OCCN1C(=O)c1ccc(Cl)cc1)OC (centres undefined) 12.8%, CC(C)C[C@H](NC(=O)N1CCn2c1nc1ccccc12)C(=O)NCc1ccco1 -1.56%
